The results in this text go back to PubChem BioAssay AID1259349 (Broad Institute, 2017).

Structures are written as SMILES. Out of some 17,000 compounds screened, about 1,100 (6.5%) were called active. This is one part of a sample in which actives are shown more often than they occur.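 How the source made its calls: active means z-score of -3 or lower, meaning strong loss of probe binding signal; inactive means the rest.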

In this assay the target is Insulin-degrading enzyme (Homo sapiens) (UniProt P14735). As to the kind of experiment: displacers of FL-6b probe from IDE – biochemical, fluorescence anisotropy, probe displacement, primary screen (AID 1259349).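 Further: His-tagged human IDE residues 42-1019 made in E. coli with 30 nM FL-6b probe.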 The conditions noted are these: purified IDE, FL-6b probe fluorescence polarization; at 20 µM; hits give low values.
Insulin-degrading enzyme (Homo sapiens), sequence (P14735 42-1019 limits assumed): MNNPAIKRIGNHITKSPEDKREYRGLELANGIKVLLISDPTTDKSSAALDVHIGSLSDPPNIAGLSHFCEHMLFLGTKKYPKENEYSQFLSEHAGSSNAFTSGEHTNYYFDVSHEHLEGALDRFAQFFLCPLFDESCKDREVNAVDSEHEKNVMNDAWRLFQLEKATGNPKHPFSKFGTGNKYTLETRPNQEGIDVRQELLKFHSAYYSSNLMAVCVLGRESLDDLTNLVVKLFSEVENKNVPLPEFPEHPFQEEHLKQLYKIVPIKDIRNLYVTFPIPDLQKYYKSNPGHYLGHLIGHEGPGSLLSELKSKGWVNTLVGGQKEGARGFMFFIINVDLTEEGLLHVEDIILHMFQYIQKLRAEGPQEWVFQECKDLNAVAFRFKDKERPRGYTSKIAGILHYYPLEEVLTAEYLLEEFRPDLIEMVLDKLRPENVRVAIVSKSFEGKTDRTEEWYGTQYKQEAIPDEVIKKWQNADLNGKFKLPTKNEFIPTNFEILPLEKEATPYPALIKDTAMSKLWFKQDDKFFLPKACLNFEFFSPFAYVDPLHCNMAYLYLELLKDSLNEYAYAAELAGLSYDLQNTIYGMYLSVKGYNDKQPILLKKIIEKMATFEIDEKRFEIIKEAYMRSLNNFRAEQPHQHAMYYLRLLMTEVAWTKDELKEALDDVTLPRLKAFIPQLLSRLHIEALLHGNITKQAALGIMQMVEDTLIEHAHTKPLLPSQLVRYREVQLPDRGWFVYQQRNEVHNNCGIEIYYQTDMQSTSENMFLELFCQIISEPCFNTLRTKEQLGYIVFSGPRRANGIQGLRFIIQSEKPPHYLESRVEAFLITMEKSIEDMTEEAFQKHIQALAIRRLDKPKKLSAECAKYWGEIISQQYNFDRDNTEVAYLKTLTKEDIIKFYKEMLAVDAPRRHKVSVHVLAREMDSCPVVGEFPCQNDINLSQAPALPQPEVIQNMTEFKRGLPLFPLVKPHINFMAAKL
Take `COc1ccc(C#Cc2ccc([C@H]3[C@H]4CN(C(=O)c5cccnc5)CC(=O)N4[C@H]3CO)cc2)cc1`: the z-score was -0.5 (inactive).

For `O=C(c1cccc(F)c1)N1CCCCN2[C@H](CO)[C@H](c3ccc(-c4ccncc4)cc3)[C@H]2C1`, the z-score is 0.501 (inactive).

For `N#C[C@@H]1[C@H](c2ccccc2-c2ccccc2F)[C@@H](CO)N1C(=O)c1ccccn1`, the z-score is -0.079 (inactive).

Take `CCC(=O)N1[C@@H](CO)[C@@H]2c3ccccc3N(C(=O)c3cnccn3)C[C@@H]21`: the z-score is 1.18 (inactive).

In the case of `CC(=O)N1[C@@H](CO)[C@@H](c2ccccc2)[C@@H]1CN(C)C(=O)CN1CCOCC1`, the z-score was 0.517 (inactive).

In the case of `CCS(=O)(=O)N1CCCCN2[C@@H](CO)[C@@H](c3ccc(-c4ccccc4)cc3)[C@@H]2C1`, the z-score is -3.06 (active).

Regarding `O=C(C[C@H]1CC[C@@H]2NC[C@H](O)COC[C@H]2O1)NCCN1CCCCC1`, the z-score is -0.195 (inactive).

Take `O=C1CN(S(=O)(=O)Cc2ccccc2)C[C@@H]2[C@@H](c3ccc(C#Cc4ccccc4)cc3)[C@@H](CO)N12`: the z-score is -0.431 (inactive).

For `CCNC(=O)c1cc2c(c(-c3cccc(-c4cncnc4)c3)n1)[C@H](CCO)N(C(C)=O)C2`, the z-score is -0.344 (inactive).

Consider `CN(C)C(=O)c1ccc(-c2ccc([C@H]3[C@H](CO)N4CCCCN(S(C)(=O)=O)C[C@@H]34)cc2)cc1`, for which the z-score is 4.37 (inactive).

On to `O=C(c1ccccc1)N1CC(=O)N2[C@@H](CO)[C@H](c3ccc(C#CCC4CCCC4)cc3)[C@@H]2C1`, for which the z-score is 0.717 (inactive).

`CCCNC(=O)N1[C@H](CO)[C@@H](c2ccc(-c3ccc(C(=O)N(C)C)cc3)cc2)[C@@H]1C#N`: the z-score was -1.53 (inactive).

Consider `CN(C)C(=O)c1ccc(-c2ccc(C3[C@@H]4CN(C(=O)Nc5ccccc5)C[C@H]3N4)cc2)cc1` (some centres not stated), for which the z-score is 0.753 (inactive).

For the molecule `O=C(c1ccncc1)N1CC(=O)N2[C@H](CO)[C@@H](c3ccc(-c4cccnc4)cc3)[C@H]2C1`, the z-score was 2.02 (inactive).

Turning to `OC[C@@H]1[C@@H](c2ccc(-c3ccccc3F)cc2)[C@@H]2CN(Cc3cncnc3)CCCCN12`, the z-score was -0.419 (inactive).

For the molecule `O=C(C1CCCC1)N1CC(=O)N2[C@H](CO)[C@H](c3ccc(Br)cc3)[C@@H]2C1`, the z-score was 1.85 (inactive).

For the molecule `CC(=O)N1CCCCN2[C@H](C1)[C@@H](c1ccc(-c3ccc(F)cc3)cc1)[C@@H]2CO`, the z-score is 0.352 (inactive).

`OC[C@H]1[C@@H](c2ccc(C#Cc3ccccc3F)cc2)[C@H]2CN(CC3CCOCC3)CCCCN21`: the z-score is 0.86 (inactive).

As for `CCC(=O)N1CCCCN2[C@H](CO)[C@@H](c3ccc(-c4cccnc4)cc3)[C@H]2C1`, the z-score was 0.698 (inactive).

Turning to `Cc1ccccc1-c1ccc([C@H]2[C@@H](CO)N3C(=O)CN(C(=O)c4ccncc4)C[C@H]23)cc1`, the z-score is -10 (active).

On to `COc1ccc2c3c([nH]c2c1)[C@H](CO)N(C(C)=O)CC31CN(S(=O)(=O)c2cccs2)C1`, for which the z-score is 0.716 (inactive).

On to `COc1cccc(S(=O)(=O)N2CCCCN3[C@H](C2)[C@@H](c2ccc(C4=CCCCC4)cc2)[C@@H]3CO)c1`, for which the z-score was 2.68 (inactive).

On to `Cc1ccccc1-c1ccc([C@H]2[C@@H](CO)N3C(=O)CN(C(=O)c4cccnc4)C[C@@H]23)cc1`, for which the z-score was -8.42 (active).

`O=C(C1CCC1)N1CC(=O)N2[C@H](C1)[C@@H](c1ccc(-c3ccccc3F)cc1)[C@@H]2CO`: the z-score was -10.1 (active).

Take `COc1cccc(C#Cc2ccc([C@@H]3[C@H]4CN(C(=O)Cc5ccccc5)CC(=O)N4[C@H]3CO)cc2)c1`: the z-score is -0.17 (inactive).

Turning to `O=C(c1cnccn1)N1CC(=O)N2[C@H](C1)[C@H](c1ccc(/C=C/c3ccccc3)cc1)[C@@H]2CO`, the z-score was -7.53 (active).

Take `C[C@@H]1CN([C@H](C)CO)C(=O)Cc2cc(N(C)C)ccc2O[C@H]1CN(C)C(=O)NC1CCCCC1`: the z-score is -0.478 (inactive).

On to `C[C@@H](NC(=O)C[C@H]1CC[C@H]2[C@H](COc3ccc(NS(=O)(=O)c4ccc(Cl)cc4)cc3C(=O)N2C)O1)c1ccccc1`, for which the z-score was 0.297 (inactive).

In the case of `O=S(=O)(c1ccccc1)N1CCCCN2[C@H](C1)[C@H](c1ccc(-c3ccccc3)cc1)[C@@H]2CO`, the z-score was 2.36 (inactive).

Regarding `Cc1ccccc1-c1ccc([C@H]2[C@@H](CO)N3C(=O)CN(C(=O)c4ccncc4)C[C@@H]23)cc1`, the z-score was -3.52 (active).

As for `CS(=O)(=O)N1CCCCN2[C@@H](CO)[C@@H](c3ccc(Br)cc3)[C@@H]2C1`, the z-score was -1.86 (inactive).

In the case of `C[C@H](CO)N1C[C@H](C)[C@H](CN(C)C(=O)Nc2cccc(Cl)c2Cl)OCc2ccccc2-c2ccccc2C1=O`, the z-score is -1.18 (inactive).

With `O=C1CNC[C@H]2[C@@H](c3ccc(C4=CCCC4)cc3)[C@@H](CO)N12`, the z-score is 1.84 (inactive).

Take `COc1ccccc1NC(=O)N1CCCCN2[C@@H](CO)[C@@H](c3ccc(C#Cc4ccccc4)cc3)[C@@H]2C1`: the z-score was -2.86 (inactive).

For the molecule `O=C(c1ccc(F)cc1)N1CC(=O)N2[C@H](CO)[C@H](c3ccc(-c4ccccc4F)cc3)[C@@H]2C1`, the z-score is 0.797 (inactive).

With `COc1cccc(C(=O)Nc2ccc3c(c2)C(=O)N(C)[C@H]2CC[C@@H](CC(=O)N[C@H](C)c4ccccc4)O[C@H]2CO3)c1`, the z-score is -4.24 (active).

Take `COCC#Cc1ccc([C@@H]2[C@@H](CO)N3C(=O)CN(C(=O)C4CCOCC4)C[C@@H]23)cc1`: the z-score was 0.89 (inactive).

For the molecule `O=C(Nc1ccc(F)cc1)N1CCCCN2[C@H](CO)[C@H](c3ccc(C#Cc4ccccc4)cc3)[C@H]2C1`, the z-score is -0.00774 (inactive).

For `O=C(C1CCC1)N1CC(=O)N2[C@H](CO)[C@H](c3ccc(C#CCc4ccccc4)cc3)[C@@H]2C1`, the z-score is -2.52 (inactive).

For `COc1ccc(C#Cc2ccc([C@H]3[C@@H](CO)N4CCCCN(C(=O)Nc5ccccc5)C[C@H]34)cc2)cc1`, the z-score is 4.38 (inactive).

With `COCCN(C[C@H]1[C@H](c2ccccc2)[C@@H](CO)N1C(C)=O)C(=O)c1cccnc1`, the z-score was -0.97 (inactive).

Consider `OC[C@H]1[C@H](c2ccc(-c3ccccc3F)cc2)[C@H]2CN(Cc3cncnc3)CCCCN21`, for which the z-score is -3.23 (active).

As for `O=C(Cc1ccccn1)N[C@H]1CC[C@H](CCNS(=O)(=O)c2cccc(F)c2)O[C@@H]1CO`, the z-score was 0.0602 (inactive).
